This is part of a sample that, as a whole, favours compounds with a hit. Of some 83,000 tested, about 20% had one in any assay.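 Activity criterion: percent growth below 10, measured after cells in 96-well plates were exposed to a single compound concentration for 48 hours.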 Unmarked numbers belong to inactive results. Activity calls are given as the source filed them.

Some test systems named below: HCT-15 colon; HT29 colon; SNB-75 CNS; SNB-19 CNS; U251 CNS; PC-3 prostate; SK-MEL-5 melanoma; UACC-62 melanoma; LOX IMVI melanoma; SK-MEL-28 melanoma; SK-MEL-2 melanoma; EKVX NSCLC; SN12C renal; UO-31 renal; TK-10 renal; ACHN renal; CAKI-1 renal; CCRF-CEM leukemia; MOLT-4 leukemia.
Holding throughout (experiment): NCI-60 one-dose screen, 48 h (100 = growth as untreated, 0 = no growth, -100 = all killed)
Common to all, as to conditions: 10 µM unless noted

`N/C(=N\C(N)=N\c1nc2ccccc2s1)c1ccnc(Br)c1`: the growth with HCT-15 colon is 19.6%; with HT29 colon, 10.2%; in the assay with SNB-75 CNS it was -13.2% (active); in the assay with SNB-19 CNS it was 39.1%; in the assay on U251 CNS it was 26.3%; with PC-3 prostate, 35.3%. The growth in the assay on SK-MEL-5 melanoma was 27.1%; in the assay with UACC-62 melanoma, 27.7%; in the assay with LOX IMVI melanoma, 33.8%; with SK-MEL-28 melanoma, 57.2%; in the assay on SK-MEL-2 melanoma, 7.48% (active); with EKVX NSCLC it was 82.6%. The growth is 40.5% with SN12C renal; 33.1% with UO-31 renal; 82.2% with TK-10 renal; 27.6% with ACHN renal; 25.4% in the assay on CAKI-1 renal; 21.3% in the assay with CCRF-CEM leukemia. In addition, the growth in the assay on MOLT-4 leukemia was 34%.
In the case of `C/C(=N\NC(=O)CSc1nc2ccccc2c(=O)n1CCc1ccc(S(N)(=O)=O)cc1)c1ccccn1`, the growth in the assay with HCT-15 colon was 26.8%; with HT29 colon, 31.5%; with SNB-75 CNS, 74.5%; in the assay on SNB-19 CNS, 46.6%; with U251 CNS, 31.8%; with PC-3 prostate it was 50.7%. Moreover, the growth in the assay with SK-MEL-5 melanoma is 24.9%; with UACC-62 melanoma, 19.5%; with LOX IMVI melanoma it was 13.8%; in the assay on SK-MEL-28 melanoma it was 37.6%; in the assay with SK-MEL-2 melanoma, 47.2%; in the assay with EKVX NSCLC, 30.5%. The growth in the assay on SN12C renal was 38.5%; in the assay on UO-31 renal it was 29.8%; in the assay on TK-10 renal, 34.5%; in the assay on ACHN renal it was 21.2%; in the assay with CAKI-1 renal, 37.6%; with CCRF-CEM leukemia, 20.6%. Besides, the growth with MOLT-4 leukemia was 17.7%.
For the molecule `C=C1C(=O)O[C@H]2[C@H]1CC/C(COC(=O)NCc1c[nH]c3ccc(F)cc13)=C\CC[C@@]1(C)O[C@@H]21`, the growth is -63.9% (active) in the assay with HCT-15 colon; -50.2% (active) in the assay on HT29 colon; 26.4% with SNB-75 CNS; 39.5% with SNB-19 CNS; 18.7% in the assay on U251 CNS; 32% with PC-3 prostate. Moreover, the growth in the assay on SK-MEL-5 melanoma is -14.9% (active); in the assay with UACC-62 melanoma it was -75.1% (active); with LOX IMVI melanoma, -83.4% (active); in the assay with SK-MEL-28 melanoma, -62.5% (active); with SK-MEL-2 melanoma, 28.6%; with EKVX NSCLC, 10.6%. The growth in the assay on SN12C renal was -64.4% (active); with UO-31 renal it was -99.5% (active); in the assay with TK-10 renal, -15.1% (active); in the assay on ACHN renal it was -84.1% (active); in the assay with CAKI-1 renal it was -87.3% (active); in the assay on CCRF-CEM leukemia it was -8.32% (active). The growth with MOLT-4 leukemia is 3.81% (active).
In the case of `CCCC/C=N/NC(=S)NCc1ccccc1`, the growth with HCT-15 colon is 95.8%; in the assay with HT29 colon it was 101%; with SNB-75 CNS it was 86%; with SNB-19 CNS it was 95.9%; in the assay on U251 CNS, 97.1%; with PC-3 prostate it was 86.1%. The growth with SK-MEL-5 melanoma is 97.1%; in the assay on UACC-62 melanoma it was 93.8%; in the assay with LOX IMVI melanoma, 97.3%; in the assay on SK-MEL-28 melanoma it was 98.2%; with SK-MEL-2 melanoma, 106%; with EKVX NSCLC it was 101%. For the same molecule, the growth with SN12C renal is 96.1%; with UO-31 renal, 93.3%; with TK-10 renal it was 103%; with ACHN renal, 99.4%; in the assay on CAKI-1 renal, 100%; in the assay on CCRF-CEM leukemia it was 99.1%. The growth in the assay with MOLT-4 leukemia was 95%.
For `Nc1nc(Nc2ccccc2SSc2ccccc2Nc2nc(N)nc(-c3cccs3)n2)nc(-c2ccsc2)n1`, the growth in the assay on HCT-15 colon is 56.7%; in the assay on HT29 colon it was 98.7%; in the assay on SNB-75 CNS, 98.3%; with SNB-19 CNS it was 87.7%; in the assay with U251 CNS, 53.1%; in the assay with PC-3 prostate it was 57.2%. Besides, the growth was 94.7% in the assay on SK-MEL-5 melanoma; 71% in the assay on UACC-62 melanoma; 35.9% in the assay with LOX IMVI melanoma; 98.7% with SK-MEL-28 melanoma; 99.1% with SK-MEL-2 melanoma; 77.3% with EKVX NSCLC. Further, the growth was 27.3% in the assay on SN12C renal; -45.5% (active) with UO-31 renal; 118% in the assay with TK-10 renal; 65.3% with ACHN renal; 20% in the assay on CAKI-1 renal; 60.5% with CCRF-CEM leukemia. Also, the growth in the assay on MOLT-4 leukemia was 63.2%.
For the molecule `O=C(c1nnc(Nc2ccccc2Br)o1)c1c[nH]c2ccccc12`, the growth in the assay with HCT-15 colon is 80.1%; in the assay with HT29 colon it was 100%; with SNB-75 CNS it was 89.2%; with SNB-19 CNS, 96.8%; in the assay with U251 CNS, 96.9%; with PC-3 prostate, 87.6%. For the same molecule, the growth in the assay on SK-MEL-5 melanoma was 89.5%; with UACC-62 melanoma, 83%; in the assay on LOX IMVI melanoma, 96%; in the assay with SK-MEL-28 melanoma it was 104%; with SK-MEL-2 melanoma, 110%; in the assay with EKVX NSCLC, 104%. The growth with SN12C renal was 93.4%; in the assay on UO-31 renal it was 87%; in the assay on TK-10 renal it was 112%; in the assay on ACHN renal it was 90.8%; in the assay with CAKI-1 renal, 87.4%; in the assay with CCRF-CEM leukemia, 97.5%. The growth in the assay on MOLT-4 leukemia is 106%.

These data come from PubChem BioAssay (NCI).
